ST2 IL33 inh: inhibitors of human ST2 (IL1RL1) binding to IL-33, primary screen, biochemical, AlphaLISA | Interleukin-1 receptor-like 1 (Homo sapiens), Q01638 | AlphaLISA ST2-Fc/biotin-IL-33 interaction, 1 h | inhibition, % for hits at 17 µM | 78,000 compounds, 2.3% hits | AID 1259354, 2018; in the data active = inhibition above about 30%
Target sequence (Q01638 whole entry, looked up): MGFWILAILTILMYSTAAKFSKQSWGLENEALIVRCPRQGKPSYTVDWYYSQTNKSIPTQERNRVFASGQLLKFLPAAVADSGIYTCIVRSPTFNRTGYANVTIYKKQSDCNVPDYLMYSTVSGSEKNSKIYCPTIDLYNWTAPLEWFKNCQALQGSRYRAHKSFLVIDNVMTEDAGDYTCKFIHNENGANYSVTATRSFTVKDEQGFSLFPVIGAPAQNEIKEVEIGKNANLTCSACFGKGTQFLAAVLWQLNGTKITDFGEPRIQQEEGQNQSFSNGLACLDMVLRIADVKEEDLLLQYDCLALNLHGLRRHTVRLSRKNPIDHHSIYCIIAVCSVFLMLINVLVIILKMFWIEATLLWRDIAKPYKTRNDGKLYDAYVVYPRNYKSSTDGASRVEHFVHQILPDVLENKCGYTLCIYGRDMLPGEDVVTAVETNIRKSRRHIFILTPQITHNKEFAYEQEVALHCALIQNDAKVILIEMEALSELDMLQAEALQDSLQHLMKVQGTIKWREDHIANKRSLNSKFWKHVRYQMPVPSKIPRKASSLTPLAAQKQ
Numbers without * were called inactive. Many of the other results were omitted from the sample, so hits are more common in it than they were.

How did Cc1[nH]nc(CCC(=O)N2CCOC(CCc3ccccc3)C2)c1C (stereo not drawn) do in these assays?
ST2 IL33 inh: inactive

Results for CCOc1cc(/C=C2/Sc3ccccc3C2=O)ccc1O ?
ST2 IL33 inh: 59%*

Results for COc1ccc(C2=C/C(=C3/c4ccccc4-c4ncccc43)C(=O)O2)c(OC)c1 ?
ST2 IL33 inh: 31%*

How did CCCOC(=O)C(C)Oc1ccc2c(=O)c(Oc3ccc(OC)cc3)coc2c1 (stereo not drawn) do in these assays?
ST2 IL33 inh: inactive

How did O=C(Nc1nncs1)c1cc(-c2ccc(Cl)c(Cl)c2)nc2ccccc12 do in these assays?
ST2 IL33 inh: inactive

How did O=C(O)c1cccc(NC2=CC(=NS(=O)(=O)c3ccc(F)cc3)c3ccccc3C2=O)c1 do in these assays?
ST2 IL33 inh: 45%*

How did COc1ccc(CN2C[C@H](O)C[C@H]2c2nc(-c3ccccc3)no2)cc1 do in these assays?
ST2 IL33 inh: inactive

What do the screens show for `Oc1c(C=NCc2ccc(Cl)cc2Cl)[nH]c2ccc(Br)c(Cl)c12`?
ST2 IL33 inh: inactive

How did O=C(O)CCC(=O)N1N=C(c2cccs2)CC1c1ccc(F)cc1 (stereo not drawn) do in these assays?
ST2 IL33 inh: inactive

Results for CN(Cc1ccco1)C(=O)CN1C(=O)/C(=C\c2ccc(C(F)(F)F)cc2)Sc2ccccc21 ?
ST2 IL33 inh: 31%*

What do the screens show for `COCC(NC1CCC2(CCNCC2)CC1)c1ccnn1C` (stereo not drawn)?
ST2 IL33 inh: inactive

What do the screens show for `O=C(CCC1CCCN(C(=O)c2cccc(Cl)c2)C1)NC1CC1` (stereo not drawn)?
ST2 IL33 inh: inactive

How did Cc1ccc(N=Cc2cccc(C(=O)O)c2O)cc1 do in these assays?
ST2 IL33 inh: inactive

Results for CCN(CC)C(=O)C1=C(C)Nc2nc3ccccc3n2C1c1cc(OC)ccc1OC (stereo not drawn) ?
ST2 IL33 inh: inactive

What do the screens show for `Cc1ccc(-c2ccc(/C=C3/NC(=O)NC3=O)o2)cc1[N+](=O)[O-]`?
ST2 IL33 inh: 41%*

How did O=S(=O)(NCc1ccccn1)c1cc(Cl)c(Cl)cc1Cl do in these assays?
ST2 IL33 inh: inactive

What do the screens show for `Nc1cc(C(=O)N2CCCCC2CCN2CCCC2=O)ccn1` (stereo not drawn)?
ST2 IL33 inh: inactive

Results for COc1cc(C2N(C(C)=O)CCN2S(=O)(=O)c2ccc(C)cc2)ccc1O (stereo not drawn) ?
ST2 IL33 inh: inactive

What do the screens show for `CCCCS(=N)(=O)CCC(N)C(=O)O` (stereo not drawn)?
ST2 IL33 inh: inactive

Results for Oc1oc(-c2ccccc2F)nc1C=Nc1cc(Cl)c(Cl)cc1Cl ?
ST2 IL33 inh: inactive

Results for COc1ccc(-c2noc([C@@H]3C[C@@H](O)CN3Cc3ccncc3)n2)cc1 ?
ST2 IL33 inh: 36%*

Results for CC(C)c1ccc(/C=C2/SC(=Nc3ccccc3)NC2=O)cc1 ?
ST2 IL33 inh: 37%*

Results for Cc1ccccc1C1=N/C(=C\c2ccccc2)C(=O)O1 ?
ST2 IL33 inh: 33%*

Results for CCC(C)n1c(=N)c(C(=O)NCc2ccco2)cc2c(=O)n3ccccc3nc21 (stereo not drawn) ?
ST2 IL33 inh: inactive

What do the screens show for `CCOc1ccc(CN2CCN(S(C)(=O)=O)CC2)cc1`?
ST2 IL33 inh: inactive

What do the screens show for `Cc1cccc(OCC(=O)Nc2sc3c(c2C#N)CCC3)c1C`?
ST2 IL33 inh: inactive

How did O[C@@H]1C[C@@H](c2nc(-c3ccncc3)no2)N(Cc2ccc(-c3ccccn3)cc2)C1 do in these assays?
ST2 IL33 inh: 33%*

Results for COc1ccc(C(=O)Nc2ccc([N+](=O)[O-])cc2)cc1 ?
ST2 IL33 inh: inactive

How did Cc1n[nH]c(C)c1CCCN(C)C(=O)c1ncc[nH]1 do in these assays?
ST2 IL33 inh: inactive

What do the screens show for `C/C=C/c1ccc(OCc2ccccc2)c(OC)c1`?
ST2 IL33 inh: inactive

How did COc1cc(NC(=O)c2ccc([N+](=O)[O-])cc2)cc(OC)c1 do in these assays?
ST2 IL33 inh: inactive

How did COc1ccccc1C1C(Oc2ccccc2C)C(=O)N1c1cccc([N+](=O)[O-])c1 (stereo not drawn) do in these assays?
ST2 IL33 inh: 33%*

Results for COc1ccccc1NS(=O)(=O)c1ccc(Cl)cc1 ?
ST2 IL33 inh: inactive

Results for COc1ccc(-c2nc(-c3ccc(C(=O)O)cc3)[nH]c2-c2ccccc2)cc1OC ?
ST2 IL33 inh: inactive

What do the screens show for `Cc1cc(C)c2[nH]c(C(=O)N3CCC(n4ccnc4)C3)c(C)c2c1` (stereo not drawn)?
ST2 IL33 inh: inactive

Results for CCC1C(=O)CC(c2cc(OC)ccc2OC)NC1c1cc(OC)ccc1OC (stereo not drawn) ?
ST2 IL33 inh: inactive

What do the screens show for `O=C(C1CCCCC1)N1CCCC1c1nn2c(C3CC3)nnc2s1` (stereo not drawn)?
ST2 IL33 inh: inactive

What do the screens show for `Nc1nc2n(n1)C(c1ccco1)CC(c1ccc(F)cc1)N2` (stereo not drawn)?
ST2 IL33 inh: inactive

How did Cc1nnc(SCc2cccc(Oc3ccccc3)c2)[nH]c1=O do in these assays?
ST2 IL33 inh: inactive

Results for O=C1NC(=O)c2c1cccc2C(=O)Nc1ccccc1 ?
ST2 IL33 inh: inactive

How did COc1cc(Br)c(/C=C2\C(=O)N(c3cccc(Cl)c3)N=C2C)cc1OC do in these assays?
ST2 IL33 inh: inactive

Results for Cc1cn(-c2ccccc2)[nH]c1=O ?
ST2 IL33 inh: inactive

What do the screens show for `O=C(NCC1CCCO1)c1cc2n(n1)C(C(F)(F)F)CC(c1ccc(Cl)cc1)N2` (stereo not drawn)?
ST2 IL33 inh: inactive

How did O=C1CC2(CCCCC2)Oc2ccc(O)cc21 do in these assays?
ST2 IL33 inh: inactive

How did CCN(CC)CCNC(=O)C1c2cc(OC)c(OC)cc2C(=O)N(C)C1c1ccccc1F (stereo not drawn) do in these assays?
ST2 IL33 inh: inactive

Results for CNc1nc(-c2cc(NC3CCNCC3)nc3[nH]ccc23)nc2c1CCC2 ?
ST2 IL33 inh: 37%*

Results for COc1cc(NC(=O)Cn2c(=O)sc3ccccc32)cc(OC)c1OC ?
ST2 IL33 inh: inactive

How did COc1ccccc1/C=C/C1=NC(=C\c2ccc(Cl)cc2Cl)/C(=O)O1 do in these assays?
ST2 IL33 inh: inactive

Results for COc1ccc2cccc(O)c2n1 ?
ST2 IL33 inh: inactive

Results for O=C(CCN1C(=O)c2ccccc2C1=O)N1CCCCCC1 ?
ST2 IL33 inh: inactive

Results for N#Cc1c(N)n(-c2cccc(F)c2)c2nc3ccccc3nc12 ?
ST2 IL33 inh: inactive

Results for Cc1cc(C)n(-c2ccc(NC(=O)C3CCCCN3C(=O)c3c(F)cccc3F)cc2)n1 (stereo not drawn) ?
ST2 IL33 inh: inactive

How did COc1ccc(-c2noc([C@@H]3C[C@@H](O)CN3Cc3cccc(C#N)c3)n2)cc1 do in these assays?
ST2 IL33 inh: 58%*

What do the screens show for `O=C(CC[C@@H]1CNC(=O)[C@@H]2C[C@H](NC(=S)Nc3ccc(Cl)cc3)CN12)NC1CC1`?
ST2 IL33 inh: inactive

How did CCOC(=O)c1sc2ncnc(NCc3ccc(F)cc3)c2c1C do in these assays?
ST2 IL33 inh: inactive

How did Cc1ccccc1NC(=O)C(NS(=O)(=O)c1cccs1)C(C)C (stereo not drawn) do in these assays?
ST2 IL33 inh: inactive

What do the screens show for `COc1ccc(NC(=O)N[C@H]2CO[C@H]3[C@@H]2OC[C@H]3OC(=O)Nc2ccc(C(C)=O)cc2)cc1`?
ST2 IL33 inh: inactive
